# Data published in the supplement of paper PMC8728848.
# This excerpt belongs to a sample that is enriched for the strongest signals.
# Experiments:
# Test in all cases: glycan array binding signal (z-score within array); higher = stronger binding
# Details in all cases: glycan notation: IUPAC condensed, linker removed
# [1] = molecular target: Fuc(a1-2)Gal(b1-3)GlcNAc(b1-2)Man(a1-3)[Fuc(a1-2)Gal(b1-3)GlcNAc(b1-2)Man(a1-6)]Man(b1-4)GlcNAc(b1-4)[Fuc(a1-6)]GlcNAc
# Summary of the method: (§1)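 Glycan array data were curated from 3228 arrays in the Consortium for Functional Glycomics database and kept only where the protein sequence was available. Glycan names were converted to IUPAC-condensed notation, and columns mapping to the same glycan were averaged. The binding signal is a within-array Z-score, averaged across arrays of the same protein sequence at different concentrations or buffers and across linkers. Negative Z-scores can be read as non-binding.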
# [2] = molecular target: Fuc(a1-2)Gal(b1-3)GlcNAc(b1-3)GalNAc
# Summary of the method: as §1
# [3] = molecular target: Fuc(a1-2)Gal(b1-4)[Fuc(a1-3)]GlcNAc(b1-2)Man(a1-3)[Fuc(a1-2)Gal(b1-4)[Fuc(a1-3)]GlcNAc(b1-2)Man(a1-6)]Man(b1-4)GlcNAc(b1-4)[Fuc(a1-6)]GlcNAc
# Summary of the method: as §1
# [4] = molecular target: Fuc(a1-2)Gal3S(b1-4)GlcNAc
# Summary of the method: as §1
# [5] = molecular target: Fuc(a1-2)[Gal(a1-3)]Gal(b1-4)GlcNAc(b1-3)[Fuc(a1-2)[Gal(a1-3)]Gal(b1-4)GlcNAc(b1-6)]GalNAc
# Summary of the method: as §1
# [6] = molecular target: Fuc(a1-2)[GalNAc(a1-3)]Gal(b1-3)GlcNAc
# Summary of the method: as §1
# [7] = molecular target: Fuc(a1-2)[GalNAc(a1-3)]Gal(b1-4)GlcNAc(b1-2)Man(a1-3)[Fuc(a1-2)[GalNAc(a1-3)]Gal(b1-4)GlcNAc(b1-2)Man(a1-6)]Man(b1-4)GlcNAc(b1-4)[Fuc(a1-6)]GlcNAc
# Summary of the method: as §1
# Fuc(a1-4)GlcNAc = molecular target: Fuc(a1-4)GlcNAc
# Summary of the method: as §1
# [8] = molecular target: Gal(a1-3)Gal(b1-3)GlcNAc(b1-3)GalNAc
# Summary of the method: as §1
# [9] = molecular target: Gal(a1-3)Gal(b1-3)[Fuc(a1-4)]GlcNAc(b1-2)Man(a1-3)[Gal(a1-3)Gal(b1-3)[Fuc(a1-4)]GlcNAc(b1-2)Man(a1-6)]Man(b1-4)GlcNAc(b1-4)GlcNAc
# Summary of the method: as §1
# [10] = molecular target: Gal(a1-3)Gal(b1-4)GlcNAc(b1-2)Man(a1-3)[Gal(a1-3)Gal(b1-4)GlcNAc(b1-2)Man(a1-6)]Man(b1-4)GlcNAc(b1-4)GlcNAc
# Summary of the method: as §1
# [11] = molecular target: Gal(a1-4)Gal(b1-4)GlcNAc(b1-2)Man(a1-3)[Gal(a1-4)Gal(b1-4)GlcNAc(b1-2)Man(a1-6)]Man(b1-4)GlcNAc(b1-4)GlcNAc
# Summary of the method: as §1
# Gal(b1-3)GlcNAc6S = molecular target: Gal(b1-3)GlcNAc6S
# Summary of the method: as §1
# [12] = molecular target: Gal(b1-3)[Fuc(a1-4)]GlcNAc
# Summary of the method: as §1
# [13] = molecular target: Gal(b1-4)GalNAc(a1-3)[Fuc(a1-2)]Gal(b1-4)GlcNAc
# Summary of the method: as §1
# Gal(b1-4)GlcNAc(b1-2)Man = molecular target: Gal(b1-4)GlcNAc(b1-2)Man
# Summary of the method: as §1
# [14] = molecular target: Gal(b1-4)GlcNAc(b1-3)Gal(b1-4)GlcNAc(b1-2)Man(a1-3)[Gal(b1-4)GlcNAc(b1-3)Gal(b1-4)GlcNAc(b1-2)Man(a1-6)]Man(b1-4)GlcNAc(b1-4)GlcNAc
# Summary of the method: as §1
# [15] = molecular target: Gal(b1-4)GlcNAc(b1-3)Gal(b1-4)GlcNAc(b1-3)Gal(b1-4)GlcNAc(b1-2)Man(a1-3)[Gal(b1-4)GlcNAc(b1-3)Gal(b1-4)GlcNAc(b1-3)Gal(b1-4)GlcNAc(b1-2)Man(a1-6)]Man(b1-4)GlcNAc(b1-4)GlcNAc
# Summary of the method: as §1
# [16] = molecular target: Gal(b1-4)GlcNAc(b1-3)Gal(b1-4)GlcNAc(b1-3)Gal(b1-4)GlcNAc(b1-3)Gal(b1-4)GlcNAc(b1-2)Man(a1-3)[Gal(b1-4)GlcNAc(b1-3)Gal(b1-4)GlcNAc(b1-3)Gal(b1-4)GlcNAc(b1-3)Gal(b1-4)GlcNAc(b1-2)Man(a1-6)]Man(b1-4)GlcNAc(b1-4)GlcNAc
# Summary of the method: as §1
# [17] = molecular target: Gal(b1-4)GlcNAc(b1-3)Gal(b1-4)GlcNAc(b1-3)Gal(b1-4)GlcNAc(b1-3)Gal(b1-4)GlcNAc(b1-2)Man(a1-3)[Gal(b1-4)GlcNAc(b1-3)Gal(b1-4)GlcNAc(b1-3)Gal(b1-4)GlcNAc(b1-3)Gal(b1-4)GlcNAc(b1-2)Man(a1-6)]Man(b1-4)GlcNAc(b1-4)[Fuc(a1-6)]GlcNAc
# Summary of the method: as §1
# [18] = molecular target: Gal(b1-4)GlcNAc(b1-3)Gal(b1-4)GlcNAc(b1-3)Gal(b1-4)GlcNAc(b1-3)Gal(b1-4)GlcNAc(b1-3)Gal(b1-4)GlcNAc(b1-2)Man(a1-3)[Gal(b1-4)GlcNAc(b1-3)Gal(b1-4)GlcNAc(b1-3)Gal(b1-4)GlcNAc(b1-3)Gal(b1-4)GlcNAc(b1-3)Gal(b1-4)GlcNAc(b1-2)Man(a1-6)]Man(b1-4)GlcNAc(b1-4)[Fuc(a1-6)]GlcNAc
# Summary of the method: as §1
# [19] = molecular target: Gal(b1-4)GlcNAc(b1-3)Gal(b1-4)GlcNAc(b1-3)[Gal(b1-4)GlcNAc(b1-3)Gal(b1-4)GlcNAc(b1-6)]GalNAc
# Summary of the method: as §1
# Gal6S(b1-3)GlcNAc6S = molecular target: Gal6S(b1-3)GlcNAc6S
# Summary of the method: as §1
# Gal6S(b1-4)GlcNAc = molecular target: Gal6S(b1-4)GlcNAc
# Summary of the method: as §1
# [20] = molecular target: GalNAc(a1-3)GalNAc(b1-3)Gal(a1-4)Gal(b1-4)Glc
# Summary of the method: as §1
# [21] = molecular target: GalNAc(b1-3)Gal(a1-4)Gal(b1-4)GlcNAc
# Summary of the method: as §1
binder,measurement,setting,value
TIM1 (protein) ADGIQSVKVGGEAGPSVTLPCHYSGAVTSMCWNRGSCSLFTCQNGIVWTNGTHVTYRKDTRYKLLGDLSRRDVSLTIENTAVSDSGVYCCRVEHRGWFNDMKITVSLEIVPPHHHHHH,glycan array binding signal (z-score),[1],-0.132
same,glycan array binding signal (z-score),[2],-0.153
same,glycan array binding signal (z-score),[3],0.121
same,glycan array binding signal (z-score),[4],-0.264
same,glycan array binding signal (z-score),[5],1.94
same,glycan array binding signal (z-score),[6],-0.189
same,glycan array binding signal (z-score),[7],-0.187
same,glycan array binding signal (z-score),Fuc(a1-4)GlcNAc,8.15
same,glycan array binding signal (z-score),[8],-0.169
same,glycan array binding signal (z-score),[9],0.01
same,glycan array binding signal (z-score),[10],0.343
same,glycan array binding signal (z-score),[11],-0.176
same,glycan array binding signal (z-score),Gal(b1-3)GlcNAc6S,-0.212
same,glycan array binding signal (z-score),[12],-0.25
same,glycan array binding signal (z-score),[13],-0.212
same,glycan array binding signal (z-score),Gal(b1-4)GlcNAc(b1-2)Man,0.009
same,glycan array binding signal (z-score),[14],7.65
same,glycan array binding signal (z-score),[15],3.39
same,glycan array binding signal (z-score),[16],0.208
same,glycan array binding signal (z-score),[17],0.223
same,glycan array binding signal (z-score),[18],-0.05
same,glycan array binding signal (z-score),[19],2.45
same,glycan array binding signal (z-score),Gal6S(b1-3)GlcNAc6S,-0.043
same,glycan array binding signal (z-score),Gal6S(b1-4)GlcNAc,-0.175
same,glycan array binding signal (z-score),[20],-0.178
same,glycan array binding signal (z-score),[21],0.287
